# Assay results from the supplement of paper PMC8728848.
# This is one part of a sample in which the strongest signals are shown more often than they occur.
# B1: Erv46-EDTA (Saccharomyces cerevisiae), P39727 (protein)
# chain: MKFLVNVALVFMVVYISYIYAAAPEHHHHHHDYDIPTTENLYFQGAMDSVVTRPQLVVDRDRHAKLELNMDVTFPSMPCDLVNLDIMDDSGEMQLDILDAGFTMSRLNSEGRPVGDATELHVGGNGDGTAPVNNDPNYCGPCYGAKDQSQNENLAQEEKVCCQDCDAVRSAYLEAGWAFFDGKNIEQCEREGYVSKINEHLNEGCRIKGSAQINRIQGNLHFAPGKPYQNAYGHFHDTSLYDKTSNLNFNHIINHLSFGKPIQSHSKLLGNDKRHGGAVVATSPLDGRQVFPDRNTHFHQFSYFAKIVPTRYEYLDNVVIETAQFSATFHSRPLAGGRDKDHPNTLHVRGGIPGMFVFFEMSPLKVINKEQ
# Experiments:
# Assay in all cases: glycan array binding signal (z-score within array); higher = stronger binding
# Settings in all cases: glycan notation: IUPAC condensed, linker removed
# GalNAc(b1-4)Gal(b1-4)Glc = target: GalNAc(b1-4)Gal(b1-4)Glc
# Outline: (§1)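 From the Consortium for Functional Glycomics database, 3228 arrays were curated, keeping only those whose protein sequence was available. Binding is given as a within-array Z-score averaged across arrays sharing a protein sequence and across linkers. Negative Z-scores can be read as non-binding.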
# GalNAc(b1-4)GlcNAc = target: GalNAc(b1-4)GlcNAc
# Outline: as §1
# [1] = target: GalNAc(b1-4)GlcNAc(b1-3)GalNAc(b1-4)GlcNAc
# Outline: as §1
# [2] = target: GlcNAc(b1-2)Man(a1-3)[GlcNAc(b1-2)Man(a1-6)]Man(b1-4)GlcNAc(b1-4)[Fuc(a1-6)]GlcNAc
# Outline: as §1
# [3] = target: GlcNAc(b1-2)[GlcNAc(b1-6)]Man(a1-6)[GlcNAc(b1-2)Man(a1-3)]Man(b1-4)GlcNAc(b1-4)[Fuc(a1-6)]GlcNAc
# Outline: as §1
# [4] = target: GlcNAc(b1-3)Gal(b1-4)GlcNAc(b1-2)[GlcNAc(b1-3)Gal(b1-4)GlcNAc(b1-6)]Man(a1-6)[GlcNAc(b1-3)Gal(b1-4)GlcNAc(b1-2)Man(a1-3)]Man(b1-4)GlcNAc(b1-4)GlcNAc
# Outline: as §1
# [5] = target: GlcNAc(b1-3)Gal(b1-4)GlcNAc(b1-3)Gal(b1-4)GlcNAc(b1-2)Man(a1-3)[GlcNAc(b1-3)Gal(b1-4)GlcNAc(b1-3)Gal(b1-4)GlcNAc(b1-2)Man(a1-6)]Man(b1-4)GlcNAc(b1-4)GlcNAc
# Outline: as §1
# [6] = target: GlcNAc(b1-3)Gal(b1-4)GlcNAc(b1-3)Gal(b1-4)GlcNAc(b1-3)Gal(b1-4)GlcNAc(b1-3)Gal(b1-4)GlcNAc(b1-2)[GlcNAc(b1-3)Gal(b1-4)GlcNAc(b1-3)Gal(b1-4)GlcNAc(b1-3)Gal(b1-4)GlcNAc(b1-3)Gal(b1-4)GlcNAc(b1-6)]Man(a1-6)[GlcNAc(b1-3)Gal(b1-4)GlcNAc(b1-3)Gal(b1-4)GlcNAc(b1-3)Gal(b1-4)GlcNAc(b1-3)Gal(b1-4)GlcNAc(b1-2)Man(a1-3)]Man(b1-4)GlcNAc(b1-4)[Fuc(a1-6)]GlcNAc
# Outline: as §1
# GlcNAc(b1-6)GalNAc = target: GlcNAc(b1-6)GalNAc
# Outline: as §1
# [7] = target: Neu5Ac(a2-3)Gal(b1-3)GlcNAc(b1-2)Man(a1-3)[Neu5Ac(a2-3)Gal(b1-3)GlcNAc(b1-2)Man(a1-6)]Man(b1-4)GlcNAc(b1-4)GlcNAc
# Outline: as §1
# [8] = target: Neu5Ac(a2-3)Gal(b1-3)[Fuc(a1-4)]GlcNAc(b1-3)Gal(b1-3)[Fuc(a1-4)]GlcNAc
# Outline: as §1
# [9] = target: Neu5Ac(a2-3)Gal(b1-4)GlcNAc(b1-2)Man(a1-3)[Neu5Ac(a2-3)Gal(b1-4)GlcNAc(b1-2)Man(a1-6)]Man(b1-4)GlcNAc(b1-4)[Fuc(a1-6)]GlcNAc
# Outline: as §1
# [10] = target: Neu5Ac(a2-3)Gal(b1-4)GlcNAc(b1-2)[Neu5Ac(a2-3)Gal(b1-4)GlcNAc(b1-6)]Man(a1-6)[Neu5Ac(a2-3)Gal(b1-4)GlcNAc(b1-2)Man(a1-3)][GlcNAc(b1-4)]Man(b1-4)GlcNAc(b1-4)GlcNAc
# Outline: as §1
# [11] = target: Neu5Ac(a2-3)Gal(b1-4)[Fuc(a1-3)]GlcNAc(b1-3)Gal
# Outline: as §1
# [12] = target: Neu5Ac(a2-3)Gal(b1-4)[Fuc(a1-3)]GlcNAc6S
# Outline: as §1
# [13] = target: Neu5Ac(a2-3)[GalNAc(b1-4)]Gal(b1-4)GlcNAc
# Outline: as §1
# Neu5Ac(a2-6)Gal = target: Neu5Ac(a2-6)Gal
# Outline: as §1
# [14] = target: Neu5Ac(a2-6)Gal(b1-4)GlcNAc(b1-2)Man(a1-3)[Neu5Ac(a2-3)Gal(b1-4)GlcNAc(b1-2)Man(a1-6)]Man(b1-4)GlcNAc(b1-4)GlcNAc
# Outline: as §1
# [15] = target: Neu5Ac(a2-6)Gal(b1-4)GlcNAc(b1-2)Man(a1-6)[Gal(b1-4)GlcNAc(b1-2)Man(a1-3)]Man(b1-4)GlcNAc(b1-4)GlcNAc
# Outline: as §1
# [16] = target: Neu5Ac(a2-6)Gal(b1-4)GlcNAc(b1-3)Gal(b1-4)GlcNAc(b1-3)Gal(b1-4)GlcNAc(b1-2)Man(a1-3)[Neu5Ac(a2-6)Gal(b1-4)GlcNAc(b1-3)Gal(b1-4)GlcNAc(b1-3)Gal(b1-4)GlcNAc(b1-2)Man(a1-6)]GalNAc
# Outline: as §1
# [17] = target: Neu5Ac(a2-6)Gal(b1-4)GlcNAc(b1-6)GalNAc
# Outline: as §1
# [18] = target: Neu5Ac(a2-8)Neu5Ac(a2-3)Gal(b1-3)GalNAc(b1-4)[Neu5Ac(a2-3)]Gal(b1-4)Glc
# Outline: as §1
# [19] = target: Neu5Ac(a2-8)Neu5Ac(a2-3)Gal(b1-4)GlcNAc
# Outline: as §1
# [20] = target: Neu5Ac(a2-8)Neu5Ac(a2-3)[Gal(b1-3)GalNAc(b1-4)]Gal(b1-4)Glc
# Outline: as §1
# [21] = target: Neu5Gc(a2-3)Gal(b1-4)[Fuc(a1-3)]GlcNAc
# Outline: as §1
# [22] = target: Neu5Gc(a2-8)Neu5Gc(a2-3)Gal(b1-4)GlcNAc(b1-3)Gal(b1-4)GlcNAc
# Outline: as §1
binder,measurement,setting,value
B1,glycan array binding signal (z-score),GalNAc(b1-4)Gal(b1-4)Glc,-0.674
same,glycan array binding signal (z-score),GalNAc(b1-4)GlcNAc,0.697
same,glycan array binding signal (z-score),[1],-0.443
same,glycan array binding signal (z-score),[2],6.37
same,glycan array binding signal (z-score),[3],1.14
same,glycan array binding signal (z-score),[4],2.9
same,glycan array binding signal (z-score),[5],3.36
same,glycan array binding signal (z-score),[6],0.589
same,glycan array binding signal (z-score),GlcNAc(b1-6)GalNAc,-0.565
same,glycan array binding signal (z-score),[7],1.06
same,glycan array binding signal (z-score),[8],-0.483
same,glycan array binding signal (z-score),[9],0.11
same,glycan array binding signal (z-score),[10],-0.335
same,glycan array binding signal (z-score),[11],-0.531
same,glycan array binding signal (z-score),[12],-0.585
same,glycan array binding signal (z-score),[13],0.122
same,glycan array binding signal (z-score),Neu5Ac(a2-6)Gal,-0.121
same,glycan array binding signal (z-score),[14],-0.318
same,glycan array binding signal (z-score),[15],-0.053
same,glycan array binding signal (z-score),[16],3.54
same,glycan array binding signal (z-score),[17],-0.855
same,glycan array binding signal (z-score),[18],-0.029
same,glycan array binding signal (z-score),[19],-0.501
same,glycan array binding signal (z-score),[20],-0.605
same,glycan array binding signal (z-score),[21],0.625
same,glycan array binding signal (z-score),[22],-0.449
